Source: the supplement of paper PMC11732987, “Enantioselective OTUD7B fragment discovery through chemoproteomics screening and high-throughput optimisation” (Communications Chemistry, 2025)

Assays:
Test in all cases: log2 ratio of Biotin-Ahx-Ub-VS probe labelling (fragment/DMSO); higher = less target engagement (more negative = stronger competition), active = hit call of the paper (q ≤ 0.05, log2 ratio ≤ -1)
Details in all cases: compound concentration: 200 uM; treatment time: 3 h
[1] = target: T1, USP42 (UniProt Q9H9J4)
T1 sequence (whole entry): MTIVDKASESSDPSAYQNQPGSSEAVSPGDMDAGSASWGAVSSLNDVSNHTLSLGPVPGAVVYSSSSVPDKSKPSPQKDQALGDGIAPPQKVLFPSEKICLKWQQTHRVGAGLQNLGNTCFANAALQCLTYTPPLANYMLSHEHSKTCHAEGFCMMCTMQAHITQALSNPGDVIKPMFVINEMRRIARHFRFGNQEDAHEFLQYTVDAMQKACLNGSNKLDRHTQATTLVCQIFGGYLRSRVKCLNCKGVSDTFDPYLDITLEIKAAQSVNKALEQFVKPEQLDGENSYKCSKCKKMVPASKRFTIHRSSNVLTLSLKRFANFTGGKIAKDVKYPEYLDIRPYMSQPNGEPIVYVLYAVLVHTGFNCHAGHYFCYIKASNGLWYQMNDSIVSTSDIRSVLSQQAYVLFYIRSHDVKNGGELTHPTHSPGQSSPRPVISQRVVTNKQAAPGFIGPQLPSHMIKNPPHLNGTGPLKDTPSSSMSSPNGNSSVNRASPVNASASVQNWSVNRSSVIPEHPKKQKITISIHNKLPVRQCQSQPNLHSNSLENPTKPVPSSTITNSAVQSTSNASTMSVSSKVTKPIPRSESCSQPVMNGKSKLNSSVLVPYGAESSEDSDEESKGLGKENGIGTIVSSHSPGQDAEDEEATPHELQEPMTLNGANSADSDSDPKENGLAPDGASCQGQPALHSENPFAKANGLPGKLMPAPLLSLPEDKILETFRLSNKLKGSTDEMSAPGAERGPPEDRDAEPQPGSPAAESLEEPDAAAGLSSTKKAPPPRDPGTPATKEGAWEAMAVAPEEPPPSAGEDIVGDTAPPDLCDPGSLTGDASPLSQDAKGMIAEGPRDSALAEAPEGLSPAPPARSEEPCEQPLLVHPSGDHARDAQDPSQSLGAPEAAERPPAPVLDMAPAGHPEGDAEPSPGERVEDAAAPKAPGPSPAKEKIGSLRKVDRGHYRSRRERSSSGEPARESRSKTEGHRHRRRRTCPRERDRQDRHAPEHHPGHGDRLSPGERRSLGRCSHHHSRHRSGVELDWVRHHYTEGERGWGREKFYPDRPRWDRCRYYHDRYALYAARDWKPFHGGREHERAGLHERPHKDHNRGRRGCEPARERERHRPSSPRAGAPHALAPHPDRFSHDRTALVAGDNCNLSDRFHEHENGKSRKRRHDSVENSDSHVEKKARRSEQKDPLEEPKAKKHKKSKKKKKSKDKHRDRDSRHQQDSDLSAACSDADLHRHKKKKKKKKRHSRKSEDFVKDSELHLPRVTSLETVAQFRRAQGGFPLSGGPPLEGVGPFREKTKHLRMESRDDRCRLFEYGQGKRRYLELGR
How it was run: (§1)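 HEK293T lysate (495 µg per sample, in Tris/CHAPS/IGEPAL buffer with protease inhibitors) was treated in triplicate with fragment at 200 µM or with DMSO for 3 h. It was then treated with Biotin-Ahx-Ub-VS (0.5 µM final) for 1 h. Labelled DUBs were NeutrAvidin-enriched, digested with LysC and trypsin, and run by diaPASEF LC-MS/MS. Spectronaut label-free quantities were global-median-normalised. Values are average log2 ratios fragment/DMSO by unpaired t-test, using proteins with ≥2 unique peptides.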

[2] = target: USP46 (UniProt P62068)
Chain of USP46 (P62068 whole entry): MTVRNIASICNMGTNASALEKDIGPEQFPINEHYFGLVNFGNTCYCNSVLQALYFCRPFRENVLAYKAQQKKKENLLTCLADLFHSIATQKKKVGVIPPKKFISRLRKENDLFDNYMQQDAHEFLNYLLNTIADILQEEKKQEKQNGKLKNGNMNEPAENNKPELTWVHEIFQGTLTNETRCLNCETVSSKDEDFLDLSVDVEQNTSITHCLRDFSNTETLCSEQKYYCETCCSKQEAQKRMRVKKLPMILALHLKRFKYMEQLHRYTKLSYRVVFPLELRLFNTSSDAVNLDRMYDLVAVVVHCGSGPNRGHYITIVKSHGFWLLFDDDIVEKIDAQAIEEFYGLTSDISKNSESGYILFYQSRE
How it was run: as §1

[3] = target: T2, USP47 (UniProt Q96K76)
T2 sequence (whole entry): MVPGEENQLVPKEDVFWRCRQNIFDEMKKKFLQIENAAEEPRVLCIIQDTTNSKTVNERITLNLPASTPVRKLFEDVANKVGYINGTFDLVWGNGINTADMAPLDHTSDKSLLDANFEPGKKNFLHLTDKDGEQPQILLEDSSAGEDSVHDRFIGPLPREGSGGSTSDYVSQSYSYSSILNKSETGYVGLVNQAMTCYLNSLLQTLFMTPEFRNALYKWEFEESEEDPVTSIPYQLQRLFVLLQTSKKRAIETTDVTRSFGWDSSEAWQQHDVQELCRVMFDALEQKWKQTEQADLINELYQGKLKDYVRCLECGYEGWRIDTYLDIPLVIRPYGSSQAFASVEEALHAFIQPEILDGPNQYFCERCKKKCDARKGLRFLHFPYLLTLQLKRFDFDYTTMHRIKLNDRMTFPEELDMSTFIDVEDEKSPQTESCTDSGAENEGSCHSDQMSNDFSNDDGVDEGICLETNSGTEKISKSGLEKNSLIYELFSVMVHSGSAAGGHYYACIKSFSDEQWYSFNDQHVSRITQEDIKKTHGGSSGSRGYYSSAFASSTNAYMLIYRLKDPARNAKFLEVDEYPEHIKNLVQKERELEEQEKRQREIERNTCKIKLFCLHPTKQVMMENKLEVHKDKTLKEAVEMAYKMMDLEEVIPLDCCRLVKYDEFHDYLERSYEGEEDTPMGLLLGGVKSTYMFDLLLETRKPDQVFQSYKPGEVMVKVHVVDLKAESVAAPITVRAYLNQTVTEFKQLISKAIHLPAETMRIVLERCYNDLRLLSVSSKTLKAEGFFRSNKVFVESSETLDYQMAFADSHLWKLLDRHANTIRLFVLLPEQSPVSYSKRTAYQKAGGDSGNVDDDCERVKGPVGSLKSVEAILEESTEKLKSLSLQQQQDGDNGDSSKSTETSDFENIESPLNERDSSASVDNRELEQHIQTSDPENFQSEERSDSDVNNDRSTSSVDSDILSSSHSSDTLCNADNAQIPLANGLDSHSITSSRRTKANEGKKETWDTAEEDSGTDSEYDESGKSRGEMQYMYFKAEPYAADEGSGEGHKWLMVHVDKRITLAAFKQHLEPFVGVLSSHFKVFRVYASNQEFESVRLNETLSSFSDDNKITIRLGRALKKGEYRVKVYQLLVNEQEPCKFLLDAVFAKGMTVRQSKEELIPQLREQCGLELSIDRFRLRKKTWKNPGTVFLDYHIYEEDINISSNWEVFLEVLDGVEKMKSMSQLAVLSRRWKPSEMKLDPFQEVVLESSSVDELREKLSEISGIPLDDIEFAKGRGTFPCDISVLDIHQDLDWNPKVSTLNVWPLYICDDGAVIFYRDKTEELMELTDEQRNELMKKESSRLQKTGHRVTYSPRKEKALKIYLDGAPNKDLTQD
How it was run: as §1

[4] = target: T3, USP48 (UniProt Q86UV5)
T3 sequence (whole entry): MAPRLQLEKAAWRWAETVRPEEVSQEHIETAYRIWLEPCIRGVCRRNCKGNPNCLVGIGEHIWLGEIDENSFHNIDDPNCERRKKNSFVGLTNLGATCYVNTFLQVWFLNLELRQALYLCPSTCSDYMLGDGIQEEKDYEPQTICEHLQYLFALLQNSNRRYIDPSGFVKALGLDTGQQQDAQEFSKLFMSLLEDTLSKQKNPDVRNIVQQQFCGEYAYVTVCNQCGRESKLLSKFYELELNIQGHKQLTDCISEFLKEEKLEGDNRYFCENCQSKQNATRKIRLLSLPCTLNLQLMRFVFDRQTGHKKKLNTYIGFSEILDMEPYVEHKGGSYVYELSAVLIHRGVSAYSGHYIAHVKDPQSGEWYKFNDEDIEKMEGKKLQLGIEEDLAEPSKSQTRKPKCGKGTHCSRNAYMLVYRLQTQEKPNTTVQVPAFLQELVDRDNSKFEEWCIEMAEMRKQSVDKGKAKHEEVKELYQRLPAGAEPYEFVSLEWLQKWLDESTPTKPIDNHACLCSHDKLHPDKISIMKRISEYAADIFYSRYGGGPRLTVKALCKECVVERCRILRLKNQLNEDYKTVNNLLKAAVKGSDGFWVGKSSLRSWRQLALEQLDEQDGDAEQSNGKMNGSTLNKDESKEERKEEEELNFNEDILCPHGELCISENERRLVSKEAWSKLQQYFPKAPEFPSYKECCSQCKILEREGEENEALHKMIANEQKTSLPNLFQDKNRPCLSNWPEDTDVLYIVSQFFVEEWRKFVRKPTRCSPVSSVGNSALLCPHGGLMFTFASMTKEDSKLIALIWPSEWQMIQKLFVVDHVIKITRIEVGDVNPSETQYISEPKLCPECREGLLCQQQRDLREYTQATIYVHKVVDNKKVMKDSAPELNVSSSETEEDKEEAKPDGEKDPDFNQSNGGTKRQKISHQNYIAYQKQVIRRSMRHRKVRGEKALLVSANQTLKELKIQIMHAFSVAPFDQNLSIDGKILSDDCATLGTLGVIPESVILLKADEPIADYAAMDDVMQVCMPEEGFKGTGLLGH
How it was run: as §1

[5] = target: T4, USP5 (UniProt P45974)
T4 sequence (whole entry): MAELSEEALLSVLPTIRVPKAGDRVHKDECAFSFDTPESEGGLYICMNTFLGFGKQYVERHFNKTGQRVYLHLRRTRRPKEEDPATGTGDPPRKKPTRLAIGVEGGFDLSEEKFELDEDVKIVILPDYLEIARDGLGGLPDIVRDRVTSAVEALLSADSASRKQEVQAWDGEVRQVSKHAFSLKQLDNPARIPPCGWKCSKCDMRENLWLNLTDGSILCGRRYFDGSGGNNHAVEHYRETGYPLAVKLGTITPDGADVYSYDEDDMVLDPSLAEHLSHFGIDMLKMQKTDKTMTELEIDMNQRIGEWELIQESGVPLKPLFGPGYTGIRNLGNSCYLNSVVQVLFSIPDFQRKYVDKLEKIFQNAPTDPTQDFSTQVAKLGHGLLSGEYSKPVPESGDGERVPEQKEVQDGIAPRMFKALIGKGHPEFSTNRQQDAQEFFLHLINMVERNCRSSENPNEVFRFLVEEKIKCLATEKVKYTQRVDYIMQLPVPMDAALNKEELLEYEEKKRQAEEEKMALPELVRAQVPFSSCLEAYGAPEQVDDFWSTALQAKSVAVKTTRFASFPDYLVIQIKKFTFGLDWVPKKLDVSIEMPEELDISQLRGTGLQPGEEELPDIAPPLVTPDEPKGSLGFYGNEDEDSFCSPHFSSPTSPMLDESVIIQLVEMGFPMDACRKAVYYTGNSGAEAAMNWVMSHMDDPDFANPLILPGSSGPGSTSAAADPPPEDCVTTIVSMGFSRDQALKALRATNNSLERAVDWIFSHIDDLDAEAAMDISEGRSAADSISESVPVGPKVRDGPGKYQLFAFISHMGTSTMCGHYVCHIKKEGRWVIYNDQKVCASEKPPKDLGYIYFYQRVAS
How it was run: as §1

[6] = target: USP54 (UniProt Q70EL1)
Chain of USP54 (Q70EL1 whole entry): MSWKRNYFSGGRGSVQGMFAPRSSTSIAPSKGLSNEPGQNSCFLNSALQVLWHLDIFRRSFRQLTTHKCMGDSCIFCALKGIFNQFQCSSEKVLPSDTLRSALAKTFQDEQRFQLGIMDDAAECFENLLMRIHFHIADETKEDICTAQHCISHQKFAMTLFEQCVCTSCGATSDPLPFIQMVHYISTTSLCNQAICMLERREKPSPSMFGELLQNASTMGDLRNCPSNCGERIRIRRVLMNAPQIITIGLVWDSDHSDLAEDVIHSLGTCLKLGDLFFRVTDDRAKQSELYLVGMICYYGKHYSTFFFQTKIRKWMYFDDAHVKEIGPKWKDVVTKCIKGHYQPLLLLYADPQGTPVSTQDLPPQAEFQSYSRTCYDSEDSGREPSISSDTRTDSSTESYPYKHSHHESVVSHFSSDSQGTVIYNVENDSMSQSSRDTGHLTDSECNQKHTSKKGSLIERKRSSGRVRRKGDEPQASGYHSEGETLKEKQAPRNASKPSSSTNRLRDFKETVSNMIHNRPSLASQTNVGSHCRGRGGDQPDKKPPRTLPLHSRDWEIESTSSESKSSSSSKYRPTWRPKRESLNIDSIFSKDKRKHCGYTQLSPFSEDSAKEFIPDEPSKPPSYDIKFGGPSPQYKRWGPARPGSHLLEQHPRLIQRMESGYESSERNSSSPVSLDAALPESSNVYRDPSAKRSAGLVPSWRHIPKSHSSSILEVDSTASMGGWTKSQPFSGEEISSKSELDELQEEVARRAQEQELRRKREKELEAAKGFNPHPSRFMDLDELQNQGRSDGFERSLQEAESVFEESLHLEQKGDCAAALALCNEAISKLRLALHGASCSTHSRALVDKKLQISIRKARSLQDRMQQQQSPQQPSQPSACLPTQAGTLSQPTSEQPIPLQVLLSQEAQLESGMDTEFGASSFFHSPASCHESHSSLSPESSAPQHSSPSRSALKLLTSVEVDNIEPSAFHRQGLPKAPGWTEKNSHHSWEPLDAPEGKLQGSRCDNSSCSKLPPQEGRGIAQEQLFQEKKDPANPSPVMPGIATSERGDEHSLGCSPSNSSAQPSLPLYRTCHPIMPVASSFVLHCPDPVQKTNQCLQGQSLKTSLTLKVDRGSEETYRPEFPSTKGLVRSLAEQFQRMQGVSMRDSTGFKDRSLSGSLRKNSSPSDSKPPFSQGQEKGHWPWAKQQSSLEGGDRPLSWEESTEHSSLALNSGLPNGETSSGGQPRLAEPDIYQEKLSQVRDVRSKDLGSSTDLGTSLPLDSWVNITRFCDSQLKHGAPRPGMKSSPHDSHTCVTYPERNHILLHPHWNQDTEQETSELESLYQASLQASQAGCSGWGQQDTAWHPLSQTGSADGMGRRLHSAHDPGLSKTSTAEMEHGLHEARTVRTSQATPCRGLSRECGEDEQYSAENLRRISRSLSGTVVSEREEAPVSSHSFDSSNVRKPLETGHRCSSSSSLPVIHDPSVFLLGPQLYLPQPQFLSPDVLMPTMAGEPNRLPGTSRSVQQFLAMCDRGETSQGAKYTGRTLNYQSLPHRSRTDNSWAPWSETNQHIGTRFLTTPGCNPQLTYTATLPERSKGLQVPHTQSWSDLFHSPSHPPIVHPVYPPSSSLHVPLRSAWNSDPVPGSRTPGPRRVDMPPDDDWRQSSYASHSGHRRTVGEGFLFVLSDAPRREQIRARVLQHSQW
How it was run: as §1

[7] = target: USP7 (UniProt Q93009)
Chain of USP7 (Q93009 whole entry, looked up): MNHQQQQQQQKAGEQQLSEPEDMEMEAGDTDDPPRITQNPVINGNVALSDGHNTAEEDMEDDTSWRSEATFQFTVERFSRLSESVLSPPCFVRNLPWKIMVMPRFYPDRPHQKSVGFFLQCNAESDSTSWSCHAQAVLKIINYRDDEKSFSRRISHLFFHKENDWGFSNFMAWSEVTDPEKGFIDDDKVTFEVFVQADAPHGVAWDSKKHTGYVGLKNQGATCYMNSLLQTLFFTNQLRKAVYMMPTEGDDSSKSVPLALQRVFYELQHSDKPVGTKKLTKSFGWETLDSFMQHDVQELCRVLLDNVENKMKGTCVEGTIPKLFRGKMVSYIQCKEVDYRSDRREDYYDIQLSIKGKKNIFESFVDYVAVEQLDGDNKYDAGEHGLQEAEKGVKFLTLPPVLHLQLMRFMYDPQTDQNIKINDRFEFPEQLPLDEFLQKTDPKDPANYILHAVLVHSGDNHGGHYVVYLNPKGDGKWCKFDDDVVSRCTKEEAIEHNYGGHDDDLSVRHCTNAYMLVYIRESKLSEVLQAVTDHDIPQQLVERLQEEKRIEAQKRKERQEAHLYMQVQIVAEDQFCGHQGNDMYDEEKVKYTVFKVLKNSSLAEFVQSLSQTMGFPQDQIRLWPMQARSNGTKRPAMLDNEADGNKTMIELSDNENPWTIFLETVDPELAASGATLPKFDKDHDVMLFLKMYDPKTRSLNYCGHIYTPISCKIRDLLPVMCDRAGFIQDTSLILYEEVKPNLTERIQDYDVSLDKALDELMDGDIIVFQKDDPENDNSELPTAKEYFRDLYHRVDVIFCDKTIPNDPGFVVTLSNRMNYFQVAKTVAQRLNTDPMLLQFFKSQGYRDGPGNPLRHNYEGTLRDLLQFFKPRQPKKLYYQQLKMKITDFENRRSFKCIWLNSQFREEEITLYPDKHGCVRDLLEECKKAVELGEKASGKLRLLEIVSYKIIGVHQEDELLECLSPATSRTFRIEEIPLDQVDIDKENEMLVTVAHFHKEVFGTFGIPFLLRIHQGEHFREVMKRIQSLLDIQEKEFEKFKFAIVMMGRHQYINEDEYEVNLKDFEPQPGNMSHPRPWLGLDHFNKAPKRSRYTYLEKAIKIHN
How it was run: as §1

[8] = target: T5, USP8 (UniProt P40818)
T5 sequence (whole entry): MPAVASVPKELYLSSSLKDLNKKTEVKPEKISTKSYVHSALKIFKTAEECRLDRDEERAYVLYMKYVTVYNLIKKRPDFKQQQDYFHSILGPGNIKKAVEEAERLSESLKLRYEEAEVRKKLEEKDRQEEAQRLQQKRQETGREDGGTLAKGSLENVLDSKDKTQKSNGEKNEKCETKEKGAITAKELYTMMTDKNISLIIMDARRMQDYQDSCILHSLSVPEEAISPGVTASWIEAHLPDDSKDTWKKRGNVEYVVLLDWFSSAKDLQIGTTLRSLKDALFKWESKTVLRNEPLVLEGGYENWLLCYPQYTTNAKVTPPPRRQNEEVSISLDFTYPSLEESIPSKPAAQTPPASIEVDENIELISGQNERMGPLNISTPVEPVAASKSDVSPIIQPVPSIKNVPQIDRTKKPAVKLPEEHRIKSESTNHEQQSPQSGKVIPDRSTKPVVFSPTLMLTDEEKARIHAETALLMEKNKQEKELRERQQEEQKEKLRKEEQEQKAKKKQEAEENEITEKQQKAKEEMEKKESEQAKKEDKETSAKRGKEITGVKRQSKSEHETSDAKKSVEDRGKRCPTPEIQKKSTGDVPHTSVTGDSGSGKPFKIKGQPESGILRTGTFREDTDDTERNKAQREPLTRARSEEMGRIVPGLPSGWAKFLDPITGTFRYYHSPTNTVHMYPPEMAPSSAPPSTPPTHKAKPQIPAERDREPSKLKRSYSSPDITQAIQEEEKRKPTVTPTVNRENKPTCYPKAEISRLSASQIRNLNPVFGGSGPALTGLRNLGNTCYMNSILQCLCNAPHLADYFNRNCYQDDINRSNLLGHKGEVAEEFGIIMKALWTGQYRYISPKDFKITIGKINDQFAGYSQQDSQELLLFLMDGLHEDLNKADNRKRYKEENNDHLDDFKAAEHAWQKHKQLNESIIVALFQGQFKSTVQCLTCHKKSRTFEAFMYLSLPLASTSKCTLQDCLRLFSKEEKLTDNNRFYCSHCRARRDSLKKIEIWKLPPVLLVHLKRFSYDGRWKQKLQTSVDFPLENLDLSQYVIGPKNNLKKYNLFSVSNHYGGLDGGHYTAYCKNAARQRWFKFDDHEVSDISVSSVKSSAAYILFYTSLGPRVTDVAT
How it was run: as §1

Measured: log2 ratio of Biotin-Ahx-Ub-VS probe labelling

Cc1cccc(N2CCC(NC(=O)CCl)C2=O)c1 (stereo not drawn)
inactive: [1] -0.395 | [2] 0.013 | [3] -0.0227 | [4] -0.138 | [5] -0.179 | [6] 0.699 | [7] -0.204 | [8] -0.325
